This note sets out measurements from PubChem BioAssay (Tox21).

Molecules are shown by their SMILES. Results filed as inconclusive are left out. Activity calls are given as the source filed them. Unless noted, calls follow the shape of the dose curve; as a rule, active = well fitted curve in the direction sought with a large enough effect in the repeat runs; inconclusive = weak or mixed curves; inactive = no such curve, though single readings can be large; an effect the other way counts as inactive or inconclusive.

A short description of experiment [1]: qHTS assay to identify small molecule antagonists of the retinoid acid receptor (RAR) signaling pathway - cell viability counter screen (AID 1159551). Also: nearly all actives have a fitted effect of over 35% in size. The method, boiled down:
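ATP-based viability, C3RL4 cells, 6 h at 37 C with 1 uM final retinol co-added after compound; luminescence read 30 min post CellTiter-Glo, RT.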
A general note: In qHTS, concentration-response curves come from the screen itself.

The nature of experiment [2]: qHTS assay to identify small molecule antagonists of the retinoic acid receptor (RAR) signaling pathway (AID 1159552; also: nearly all actives have a fitted effect of over 50% in size; also: potency is read from the fitted curve at half-maximal effect). The method, boiled down:
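Retinol at 1 uM final stimulated RARE-luciferase expression in C3RL4 cells exposed to test compounds for 6 hr at 37 C. Reduced luminescence, read 30 min after detection reagent, indicated pathway antagonism.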

A short description of experiment [3]: qHTS assay to identify small molecule agonists of the retinoic acid receptor (RAR) signaling pathway (AID 1159553). The method, boiled down:
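Quantitative high-throughput format: the Tox21 10K library was tested on C3RL4 RARE-luciferase cells for 6 hr at 37 C and 5% CO2, with luminescence measured after a 30 min room-temperature reagent step.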

Experiment [4] is described as follows: qHTS assay to identify small molecule antagonists of the estrogen related receptor (ERR) signaling pathway from Tox21 library - cell viability counter screen (AID 1224834). Also: nearly all actives have a fitted effect of over 30% in size. The method, boiled down: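 Compounds in DMSO were pinned onto ERR cells that had been incubated for 6 h, and the plates were held at 37 C for 17.5 h. CellTiter-Fluor reagent was then added and fluorescence was measured after 30 min.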

The target in experiment [5] is Luciferin 4-monooxygenase (Photinus pyralis) (UniProt P08659). Kind of experiment: qHTS assay to identify small molecule inhibitors of firefly luciferase (AID 1224835). Also: series mostly up to about 120 µM; nearly all actives have a fitted effect of over 25% in size. The method in brief: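 Biochemical qHTS: compounds run as interplate titrations against purified firefly enzyme, with D-luciferin and ATP each at its KM concentration. Light output recorded by CCD imaging.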
Luciferin 4-monooxygenase (Photinus pyralis), sequence (P08659 whole entry, looked up): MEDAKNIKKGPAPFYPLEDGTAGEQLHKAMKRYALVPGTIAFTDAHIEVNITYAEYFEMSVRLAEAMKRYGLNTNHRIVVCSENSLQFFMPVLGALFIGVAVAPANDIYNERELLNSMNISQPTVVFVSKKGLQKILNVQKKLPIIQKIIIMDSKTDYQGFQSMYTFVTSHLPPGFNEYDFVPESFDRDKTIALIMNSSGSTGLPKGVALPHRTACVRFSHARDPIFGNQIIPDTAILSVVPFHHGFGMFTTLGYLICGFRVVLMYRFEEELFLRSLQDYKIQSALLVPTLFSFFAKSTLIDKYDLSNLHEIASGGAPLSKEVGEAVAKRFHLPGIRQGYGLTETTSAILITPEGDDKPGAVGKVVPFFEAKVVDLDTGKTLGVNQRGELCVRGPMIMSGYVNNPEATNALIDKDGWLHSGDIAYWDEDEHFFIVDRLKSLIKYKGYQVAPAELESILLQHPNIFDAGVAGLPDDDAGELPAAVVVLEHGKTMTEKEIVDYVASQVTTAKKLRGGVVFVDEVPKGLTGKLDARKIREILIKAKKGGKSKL

Experiment [6] in a line: qHTS assay to identify small molecule agonists of the constitutive androstane receptor (CAR) signaling pathway - cell viability counter screen (AID 1224836). Also: series mostly up to about 92 µM; nearly all actives have a fitted effect of over 45% in size. The method in brief:
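Cells were seeded and incubated 4 hrs. Compounds were added across 15 concentrations together with PK11195 at 0.75 uM final. Plates were incubated 23 hrs at 37 C. CellTiter-Fluor was added and fluorescence measured.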

A short description of experiment [7]: qHTS assay to identify small molecule antagonists of the constitutive androstane receptor (CAR) signaling pathway - cell viability counter screen (AID 1224837). Also: series mostly up to about 92 µM; nearly all actives have a fitted effect of over 45% in size. The method, boiled down:
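Cells are seeded, rested 4 hr at 37 C/5% CO2, dosed with compound (15-point series) and 50 nM CITCO, incubated a further 23 hr, and then CellTiter-Fluor reagent is added before fluorescence is read. The line is HepG2 with stable hCAR and CYP2B6-2.2kb.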

In experiment [8] the target is Nuclear receptor subfamily 1 group I member 3 (Homo sapiens) (UniProt Q14994). Put plainly: qHTS assay to identify small molecule antagonists of the constitutive androstane receptor (CAR) signaling pathway (AID 1224838).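 Also: HepG2 cells stably expressing hCAR with CYP2B6 luciferase reporter stimulated by CITCO; nearly all actives have a fitted effect of over 40% in size.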 The method, boiled down:
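Luminescence from a CYP2B6-2.2kb promoter reporter in hCAR-expressing HepG2 cells reflects CAR signaling. Cells received compounds at 15 concentrations and 50 nM CITCO (final), then incubated 24 h at 37 C/5% CO2.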

Experiment [9] is described as follows: qHTS assay to identify small molecule antagonists of the estrogen related receptor signaling pathway with the pleiotropic PPARgamma coactivator (PGC) from Tox21 10K library - cell viability counter screen (AID 1224840; active = well fitted cell-killing curve with a large enough effect in the repeat runs, not every such curve was filed as active; also: nearly all actives have a fitted effect of over 40% in size). The method, boiled down: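 Cell viability is measured by CellTiter-Fluor fluorescence in PGC/ERR cells that receive compounds after a 6-hour attachment period and are then incubated 17.5 hours at 37 C.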

Experiment [10] concerns the target Thyrotropin receptor (Homo sapiens) (UniProt P16473). Kind of experiment: qHTS assay to identify small molecule agonists of the thyroid stimulating hormone receptor (TSHR) signaling pathway (AID 1224843; calls by dose curve; also: nearly all actives have a fitted effect of over 45% in size). The method in brief: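 HEK293/TSHR, 800 cells/well; cpd 30 min RT; add cAMP-d2 + anti-cAMP-cryptate, 1 h RT; fluorescence read on plate reader. 15-pt titration, n=3.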

Experiment [11] can be described thus: qHTS assay to identify small molecule agonists of the hypoxia (HIF-1) signaling pathway - cell viability counter screen (AID 1224844; calls by dose curve; also: nearly all actives have a fitted effect of over 50% in size). The method in brief: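 Viability counter screen: HRE-bla ME-180 cells plated 5 hrs before compound addition, treated 17 hrs at 37C and 5% CO2, then CellTiter-Glo added after the FRET reporter read; luminescence after 30 min.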

Experiment [12] concerns the target Nuclear receptor subfamily 1 group I member 3 (Homo sapiens) (UniProt Q14994). Put plainly: qHTS assay to identify small molecule agonists of the constitutive androstane receptor (CAR) signaling pathway (AID 1224839).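 Also: HepG2 cells stably carrying human CAR and a CYP2B6 luciferase reporter; series mostly up to about 92 µM; nearly all actives have a fitted effect of over 15% in size.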 The method in brief: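 Cells were plated and incubated 4 hrs, then dosed with compounds at 15 concentrations. PK11195 was added to 0.75 uM final. After 24 hrs at 37 C, luciferase luminescence was measured.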

The nature of experiment [13]: qHTS assay to identify small molecule agonists of the estrogen related receptor signaling pathway with the pleiotropic PPARgamma coactivator (PGC) from Tox21 10K library (AID 1224842). Also: nearly all actives have a fitted effect of over 15% in size. The method, boiled down:
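PGC/ERR reporter cell line, 2,000 cells per well, incubated 6 h at 37 C before 23 nL compound in DMSO was added. After 18 h at 37 C, One-Glo luminescence read following 30 min at room temperature.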

Experiment [14] in a line: qHTS assay to identify small molecule antagonists of the estrogen related receptor (ERR) signaling pathway - cell viability counter screen (AID 1224818). Also: series mostly up to about 46 µM. The method, boiled down:
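Quantitative high-throughput viability counter screen in ERR cells. Compounds (DMSO) incubated 17.5 h at 37 C; read-out was CellTiter-Fluor fluorescence.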

A short description of experiment [15]: qHTS assay to identify small molecule antagonists of the estrogen related receptor (ERR) signaling pathway (AID 1224819;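 also: luminescence from an ERR-driven luciferase reporter measured with One-Glo reagent; series mostly up to about 46 µM; nearly all actives have a fitted effect of over 50% in size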). The method in brief:
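ERR reporter cell line (NTP) plated at 2,000 cells/well, settled 6 h at 37C/5% CO2, then exposed to LOPAC compounds for 18 h at 37C. One-Glo luciferase luminescence read after 30 min at room temperature.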

Experiment [16] in a line: qHTS assay to identify small molecule agonists of the estrogen related receptor (ERR) signaling pathway (AID 1224820). The method in brief: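 Following a 6 h settling period, 2,000 ERR cells per well receive DMSO-dissolved compounds by pin tool and incubate 18 h at 37 C; agonist activity is scored from One-Glo luminescence read 30 min post-addition.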
For experiment [17], the system named is estrogen-related receptor alpha (ERRalpha) with PGC-1alpha coactivator, human. Kind of experiment: qHTS assay to identify small molecule antagonists of the estrogen related receptor signaling pathway with the pleiotropic PPARgamma coactivator (PGC) (AID 1224821; calls by dose curve;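 also: series mostly up to about 46 µM; lower luminescence signal means antagonism of PGC/ERR signalling; nearly all actives have a fitted effect of over 50% in size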). The method, boiled down:
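Screening used NTP's PGC/ERR cells, dosed via pin tool with compound in DMSO alongside positive and negative controls. After 18 h at 37 C, One-Glo reagent sat 30 min at room temperature before luminescence detection.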

A short description of experiment [18]: qHTS assay to identify small molecule antagonists of the estrogen related receptor signaling pathway with the pleiotropic PPARgamma coactivator (PGC) cell viability counter screen (AID 1224822; also: series mostly up to about 46 µM). The method, boiled down: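 Cytotoxicity in the PGC/ERR cell line is assessed with CellTiter-Fluor, read as fluorescence intensity 30 min after reagent addition, following 17.5 h compound treatment at 37 C.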

Experiment [19] can be described thus: qHTS assay to identify small molecule agonists of the estrogen related receptor signaling pathway with the pleiotropic PPARgamma coactivator (PGC) (AID 1224823). The method in brief: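 In this quantitative high-throughput screen, an 18 h, 37 C treatment of PGC/ERR cells with compounds in DMSO preceded a One-Glo luminescence read taken after 30 min at room temperature.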

The nature of experiment [20]: qHTS assay to identify small molecule antagonists of the estrogen related receptor signaling pathway with the pleiotropic PPARgamma coactivator (PGC) from Tox21 10K library (AID 1224841; call rule not given here; also: potency is read from the fitted curve at half-maximal effect). The method in brief: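 Cells stably carrying the PGC/ERR reporter, seeded at 2,000 per well, received pin-transferred compounds 6 h post-plating. Exposure lasted 18 h at 37 C. Signal: One-Glo luminescence.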

Thyrotropin receptor (Homo sapiens), sequence (P16473 whole entry, looked up): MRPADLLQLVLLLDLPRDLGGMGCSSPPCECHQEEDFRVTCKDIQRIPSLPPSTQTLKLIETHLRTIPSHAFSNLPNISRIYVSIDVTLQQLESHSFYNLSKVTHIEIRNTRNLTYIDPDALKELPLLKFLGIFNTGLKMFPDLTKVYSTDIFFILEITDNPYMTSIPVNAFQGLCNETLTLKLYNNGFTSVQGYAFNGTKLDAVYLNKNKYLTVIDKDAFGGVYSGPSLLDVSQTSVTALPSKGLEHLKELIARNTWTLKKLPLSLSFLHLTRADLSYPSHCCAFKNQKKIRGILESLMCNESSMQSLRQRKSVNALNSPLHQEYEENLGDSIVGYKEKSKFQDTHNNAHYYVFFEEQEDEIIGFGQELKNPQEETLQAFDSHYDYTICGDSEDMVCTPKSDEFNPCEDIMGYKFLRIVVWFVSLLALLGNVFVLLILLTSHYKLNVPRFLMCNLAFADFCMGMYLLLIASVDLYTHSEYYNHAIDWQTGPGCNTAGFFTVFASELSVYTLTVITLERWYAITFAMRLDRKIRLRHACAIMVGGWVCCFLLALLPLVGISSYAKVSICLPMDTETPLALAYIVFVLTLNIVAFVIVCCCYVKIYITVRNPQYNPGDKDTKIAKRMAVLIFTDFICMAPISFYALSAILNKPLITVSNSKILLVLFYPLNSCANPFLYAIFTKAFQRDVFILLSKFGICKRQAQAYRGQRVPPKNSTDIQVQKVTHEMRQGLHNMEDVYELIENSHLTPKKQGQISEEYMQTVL
Nuclear receptor subfamily 1 group I member 3 (Homo sapiens), sequence (Q14994 whole entry, looked up): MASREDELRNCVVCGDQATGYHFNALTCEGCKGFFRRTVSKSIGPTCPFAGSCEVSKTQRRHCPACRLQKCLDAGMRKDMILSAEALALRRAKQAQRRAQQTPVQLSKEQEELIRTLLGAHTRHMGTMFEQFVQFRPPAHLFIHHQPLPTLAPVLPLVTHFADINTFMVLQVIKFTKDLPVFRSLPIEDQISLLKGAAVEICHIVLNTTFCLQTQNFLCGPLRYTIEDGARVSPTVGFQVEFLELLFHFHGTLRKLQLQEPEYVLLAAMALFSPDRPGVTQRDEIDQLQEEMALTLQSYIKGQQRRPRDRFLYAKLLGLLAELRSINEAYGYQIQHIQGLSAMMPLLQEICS

As for `CCN(C(=O)c1cc(C)cc(OC[C@H](C)Nc2ccncc2)c1)C(C)C`, the Potency entry in [1], in [2], in [3], in experiment [4], in experiment [5] and in experiment [6] was “inactive” each time. Moreover, the Potency entry in experiment [7], in experiment [8], in experiment [9], in experiment [10] and in experiment [11] was “inactive” throughout.
As for `CC(C)=CCOc1ccc(/C=C/C(=O)c2ccc(OCC=C(C)C)cc2OCC(=O)O)cc1`, the Potency entry in [1], in [2], in experiment [3], in experiment [4], in [5] and in experiment [6] was “inactive” in each case. For the same compound, the Potency result in experiment [7], in [12], in [9], in experiment [13], in [10] and in experiment [11] was “inactive” each time.
As for `O=C(O)c1ccc(Cl)c(Cl)c1`, the Potency result in [1], in experiment [2], in [3], in [4], in experiment [5] and in experiment [6] was “inactive” throughout. The Potency entry in experiment [7], in experiment [8], in experiment [12], in [9], in [10] and in experiment [11] was “inactive” in each case.
Take `COCCCC/C(=N\OCCN)c1ccc(C(F)(F)F)cc1`: the Potency result in experiment [1], in experiment [3], in experiment [14], in [15], in experiment [17] and in experiment [18] was “inactive” each time. The Potency result in experiment [4], in experiment [5], in experiment [6], in experiment [7], in [8] and in [12] was “inactive” throughout. For the same compound, the Potency result in [9], in experiment [13] and in [10] was “inactive” each time. Moreover, the Potency in experiment [2] was 23.7 µM (active); in experiment [20], 2.98 µM (active). Besides, the outcome in experiment [16] and in experiment [19] was inactive.
On to `COc1cc(-c2ccc(N=C=O)c(OC)c2)ccc1N=C=O`, for which the Potency entry in experiment [1], in experiment [2], in [3], in [4], in experiment [5] and in [6] was “inactive” throughout. The Potency result in [7], in experiment [8], in experiment [12], in [9], in experiment [20] and in [11] was “inactive” throughout.
Take `C1CCCC1`: the Potency result in experiment [1], in experiment [2], in experiment [3], in experiment [4], in [5] and in [6] was “inactive” in each case. The Potency entry in experiment [7], in experiment [8], in experiment [12], in experiment [9], in experiment [20] and in experiment [13] was “inactive” each time. Also, the Potency result in [10] and in experiment [11] was “inactive” each time.
With `CN(C)[C@@H]1C(=O)C(C(N)=O)=C(O)[C@@]2(O)C(=O)C3=C(O)c4c(O)ccc(Cl)c4[C@@H](O)[C@H]3C[C@@H]12`, the Potency result in experiment [1], in [2], in [3], in experiment [14], in [17] and in experiment [18] was “inactive” in each case. Also, the Potency entry in [4], in [5], in experiment [6], in [7], in experiment [9] and in [10] was “inactive” in each case. Also, in experiment [11], the Potency entry was “inactive”. The compound was classed as inactive in experiment [16] and in [19].
